# Source: PubChem (National Center for Advancing Translational Sciences (NCATS))
# This excerpt belongs to a sample that is enriched for hits.
# Cycloheximide cs = affects cycloheximide protein synthesis inhibition readout, counter-screen; max response, %; cell reporter, cycloheximide protein synthesis inhibition counterscreen; actives 12% (n = 300,000); in the data active = max response mostly above about 13%, no sharp cut-off; inactive = mostly below about 14%; also: read at 38.3 µM for the half of the compounds with a filed dose; 0% is about no effect
# SARS PLP yeast = inhibitors of SARS-CoV papain-like protease in yeast | S. cerevisiae expressing SARS-CoV PLpro, growth rescue | Potency, µM (highest dose often 32.9 µM), for the others: at the highest dose activity, positive = growth rescue, usual class: activators | actives 0.19% (n = 330,000) | AID 485353; also: potency is read from the fitted curve at half-maximal effect; 0% is about no effect; nearly all actives have a fitted effect of over 55% in size
# LmPK inhibitor = blocks Leishmania mexicana pyruvate kinase activity; Potency, µM (titrated, usually from 57.5 µM), for the others: at the top dose activity change, negative = inhibition, actives largely listed as inhibitors; purified LmPK, Kinase-Glo ATP luminescence, 1 h; actives 0.37% (n = 290,000); Q27686; active = well fitted curve in the direction sought with a large enough effect; inconclusive = small, poorly fitted or top-dose-only effect, or another doubt; inactive = no such curve, though single readings can be large; an effect the other way counts as inactive or inconclusive; also: potency is read from the fitted curve at half-maximal effect; % is scaled to controls: 0 for no effect and ±100 for the full control effect
# Target sequence (Q27686 whole entry, looked up): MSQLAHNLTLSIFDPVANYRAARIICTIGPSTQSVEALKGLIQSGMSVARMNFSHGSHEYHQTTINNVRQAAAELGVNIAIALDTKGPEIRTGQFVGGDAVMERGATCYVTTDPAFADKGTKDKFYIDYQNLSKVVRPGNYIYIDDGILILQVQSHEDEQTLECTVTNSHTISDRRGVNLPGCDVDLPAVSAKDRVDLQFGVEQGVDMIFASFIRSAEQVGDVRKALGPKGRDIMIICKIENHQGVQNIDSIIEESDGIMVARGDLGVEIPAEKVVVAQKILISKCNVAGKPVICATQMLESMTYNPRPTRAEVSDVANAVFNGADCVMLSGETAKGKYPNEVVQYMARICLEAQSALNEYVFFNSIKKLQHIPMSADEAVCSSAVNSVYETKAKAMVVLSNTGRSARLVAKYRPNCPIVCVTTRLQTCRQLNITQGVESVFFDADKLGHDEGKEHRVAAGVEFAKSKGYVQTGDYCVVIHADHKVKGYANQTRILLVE
#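 Kinase-Glo luminescence read after 1 h RT reaction of 0.1 nM LmPK with 0.5 mM PEP and 0.1 mM ADP. Activity scaled between uninhibited and enzyme-free controls.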
# Tb PYK inh = T. brucei pyruvate kinase inhibition | Q57TT1 | TbPYK enzyme, Kinase-Glo Plus ATP luminescence, 45 min | actives 0.12% (n = 410,000) | Potency, µM (top dose mostly 76.8 µM), without a hit: top-dose activity, negative = inhibition, hits mostly inhibitors; active = well fitted curve in the direction sought with a large enough effect; inconclusive = small, poorly fitted or top-dose-only effect, or another doubt; inactive = no such curve, though single readings can be large; an effect the other way counts as inactive or inconclusive; also: potency is read from the fitted curve at half-maximal effect; % is scaled to controls: 0 for no effect and ±100 for the full control effect; nearly all actives have a fitted effect of over 50% in size
#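 TbPYK + substrate in 50 mM TEA pH 7.2, 100 mM KCl, 10 mM MgCl2, 0.05% BSA, 0.01% Tween-20; cpd pinned; ADP 130 uM final; 45 min RT; Kinase-Glo Plus 10 min; luminescence endpoint.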
# Shiga inhibitor = Shiga toxin inhibition | Vero cells, Shiga toxin protein synthesis inhibition reporter | inhibition, % at 38.7 µM | actives 9.2% (n = 290,000); in the data active = inhibition mostly above about 28%, no sharp cut-off; inactive = mostly below about 43%; also: 0% is about no effect
# NS1 inh = blocks influenza NS1 protein function; Potency, µM (titrated, usually from 46.1 µM), for the others: at the top dose activity, positive = more growth; actives 0.4% (n = 270,000); AID 2326; also: potency is read from the fitted curve at half-maximal effect; actives are rising curves; nearly all actives have a fitted effect of over 50% in size
#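 Compounds were scored for reversing the slow growth caused by influenza A NS1 in S. cerevisiae, measured by optical density at 600 nm. Assay medium contained 2% galactose at pH 6.0; NS1-free yeast of the same strain were the positive control.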
# Active calls of the source: *; i = inactive; ? = inconclusive; nt = no result given; + = active, no number; [ ] = another dose, or the depositor's remark. Unless noted, calls follow the shape of the full dose curve.
SMILES,Cycloheximide cs,SARS PLP yeast,LmPK inhibitor,Tb PYK inh,Shiga inhibitor,NS1 inh
O=C(Nc1ccccc1)Nc1ccc(C(=O)N2CCOCC2)cc1,46.2*,-20.5%,12.6µM*,?,62.2*,-2.8%
CCCn1c(SCC(=O)NCc2ccc3c(c2)OCO3)n[nH]c1=O,nt,4.5%,nt,4.0%,nt,nt
Fc1ccccc1N1CCN(c2nnc(C(F)(F)F)c3nnn(Cc4ccccc4)c23)CC1,nt,nt,nt,1.1%,nt,nt
CC(=O)c1ccc(S(=O)(=O)Nc2cccc(-c3cn4c(n3)SCC4)c2)cc1,14.4,-0.7%,4.9%,-0.2%,12.3,nt
Cc1cc(OCC(=O)Nc2ccc3c(c2)OCCO3)cc(C)c1Cl,-2.7,-10.7%,7.7%,-0.9%,32.7,1.2%
Cc1ccc2occ(-c3cc(-c4ccc(Cl)cc4)nc4c3COc3ccccc3-4)c(=O)c2c1,nt,nt,nt,-6.2%,nt,nt
CCCCOC(=O)c1ccc(OC(=O)N2CCOCC2)cc1,28.9*,4.1%,-2.7%,2.2%,32.9,-7.1%
CCC1CCCCN1C(=O)CCc1nnc(Cc2c[nH]c3ccccc23)o1 (stereo not drawn),9.3,-0.9%,7.0%,-15.1%,30.8*,5.4%
Cc1ccc(CSc2n[nH]c(N)n2)cc1,22.4*,0.8%,7.4%,-2.0%,-5.3,4.1%
OCCN=Cc1c(O)[nH]c2ccccc12,-7.1,1.2%,4.3%,13.0%,-28.3,0.3%
O=C(NCCc1ccc(F)cc1)Nc1ccc([N+](=O)[O-])cc1,21.3*,-13.5%,-3.4%,-1.4%,54.1,-92.0%
O=C(N/N=C/c1ccc(O)cc1O)c1ccncc1,2.4,7.0%,0.4%,4.9%,14.9,-2.7%
CC(=O)O[C@@H]1[C@@H](O)CN[C@@H]1Cc1ccccc1,-13.4,nt,nt,nt,-29.2,nt
Cc1cccc(NC(=O)c2cc(S(=O)(=O)NCc3ccco3)ccc2F)c1C,47.1*,8.8%,-1.7%,-5.6%,63.1*,-4.2%
COC(=O)C1=C(CN2CCCc3ccccc32)NC(=O)NC1c1ccc(F)cc1 (stereo not drawn),20.5,-2.5%,2.0%,1.7%,101.4*,-9.6%
Clc1ccc(Cn2ccc(C3CC3)n2)cc1,31.2*,2.4%,8.5%,9.0%,65.9*,6.8%
CC1CC(C)CN(c2ncnc3c2cnn3-c2ccc(Cl)cc2)C1 (stereo not drawn),59.3*,19.7%,1.4%,3.5%,105.3*,0.1%
COc1ccc(C(=O)OCC(=O)c2ccc(Br)s2)c(OC)c1,nt,-0.5%,nt,1.2%,nt,nt
Cc1cc(C(=O)COc2ccc([N+](=O)[O-])cc2)c(C)n1C1CC1,15.7*,0.4%,6.5%,-3.4%,36.1*,2.1%
CC(C)(C)c1ccc(C(=O)NNC(=O)c2ccccc2Br)cc1,30.6*,0.3%,-1.8%,28.7%,31.1,7.3%
COc1ccc(-n2nc(N)c(C(N)=O)n2)cc1,33.0*,-1.9%,-5.0%,-18.3%,39.3,nt
COc1ccc(-c2nc3scc(CCNS(=O)(=O)c4c(C)noc4C)n3n2)cc1OC,nt,nt,nt,4.5%,nt,nt
CCOc1ccc(NC(=O)COC(=O)C2CC2C)cc1 (stereo not drawn),nt,0.3%,nt,-2.4%,nt,nt
CC1CCCCC1NC(=O)c1cc2ccccc2o1 (stereo not drawn),34.7*,9.9%,-0.1%,-7.8%,35.4*,-0.2%
C[C@H]1CN([C@@H](C)CO)C(=O)c2cccc(NC(=O)C3CC3)c2O[C@H]1CN(C)Cc1ccncc1,nt,2.6%,nt,-2.1%,nt,nt
SMILES,Cycloheximide cs,SARS PLP yeast,LmPK inhibitor,Tb PYK inh,Shiga inhibitor,NS1 inh
COC(=O)/C=C/c1cccc([C@H]2[C@@H]3C=CC[C@@H](C)[C@@H]3C(=O)N2Cc2ccccc2)c1,-5.0,-28.3%,nt,5.0%,i,nt
C#CCNC(=O)C1=C[C@H](c2ccc3c(c2)OCO3)C[C@H](OCCCCO)O1,nt,nt,nt,-3.4%,nt,nt
O=C(Nc1ccccc1)c1ccc2snnc2c1,25.0*,-0.4%,-13.4%,-11.7%,67.4*,-1.1%
Cc1ccc(NC2CCCN(C(=O)CCCN3CCCCC3=O)C2)cc1C (stereo not drawn),13.1*,-3.5%,3.3%,0.1%,21.3,8.9%
O=c1cc(-c2cc(O)c(O)c([C@@H]3O[C@H](CO)[C@@H](O)[C@H](O)[C@H]3O)c2)oc2cc(O[C@@H]3O[C@H](CO)[C@@H](O)[C@H](O)[C@H]3O)cc(O)c12,8.3,nt,nt,nt,-6.9,nt
CCCCn1cnc2sc(-c3ccccc3)cc2c1=O,38.4*,-16.9%,0.3%,1.9%,98.3*,-17.6%
CC(=O)c1cccc(NC(=O)Nc2ccccc2)c1,25.7*,-0.2%,-1.5%,3.0%,61.8*,-5.4%
Cc1nc2scc(-c3ccccc3)c2c(=O)n1N,-0.8,-7.6%,8.7%,-0.3%,-5.3,-15.2%
COc1ccc(-c2cc(C(=O)N3CCN(c4ncccn4)CC3)c3ccccc3n2)cc1OC,nt,6.9%,nt,0.1%,nt,nt
CC(C)(C)NC(=O)C(=O)NNC(=O)c1ccc(C(C)(C)C)cc1,1.1,-7.8%,-1.1%,-0.1%,-2.8,-14.2%
C=CCNC(=O)c1cc(-c2ccc3c(c2)OCO3)on1,34.7*,-0.4%,-8.4%,18.4%,25.7,2.0%
Cc1ccc(-c2nc3cc(Cl)ccc3o2)cc1NC(=O)c1cc2ccccc2o1,nt,nt,nt,1.2%,nt,nt
O=C(Nc1ccc2c(c1)OCO2)Nc1ccc(F)cc1F,65.0*,0.1%,-6.4%,-2.4%,86.7*,6.8%
COc1ccc(-c2cc(C(=O)NC3=NCCS3)c3ccccc3n2)cc1OC,26.8*,0.2%,-1.6%,3.8%,46.1,1.1%
O=c1c2ccccc2oc2c1oc1ccccc12,nt,-10.0%,nt,-4.6%,nt,nt
COc1cc(CNc2ccc(NC(C)=O)cc2)ccc1OCc1ccccc1C,46.4*,-4.0%,-3.1%,0.0%,87.5*,-5.0%
CN1C(=O)S/C(=C/c2ccc(OCc3cccc(C(=O)O)c3)cc2)C1=O,34.6*,16.4%,0.9%,1.5%,37.1*,11.9%
COCCSc1nnc(NC(=O)c2ccco2)s1,19.9*,-9.2%,-5.9%,-6.6%,36.0,-33.0%
O=c1c2c3c(sc2ncn1-n1cccc1)CCCCC3,36.0*,-14.5%,0.9%,0.5%,56.2*,4.4%
N#CCC(=N)N1CCN(c2ccccc2Cl)CC1,-0.9,-5.0%,2.7%,-11.3%,+,-4.4%
Cc1ccc(NC(=O)c2cnc3ccccc3n2)cc1C,50.7*,-0.1%,-4.6%,-2.6%,66.8*,-4.7%
O=C(CCC1CCCCC1)NCc1ccncc1,-3.4,-5.8%,-1.3%,4.4%,-1.2,3.1%
O=C(O)c1ccc(CSc2nc3ccccc3c(=O)n2-c2ccccc2)cc1,-3.3,8.5%,5.2%,10.4%,-10.8,5.1%
CC(C)(C)c1ccc(NC(=O)COC(=O)c2ccc3ncsc3c2)cc1,nt,2.4%,nt,-8.1%,nt,nt
CC1(C(=O)O)CCCN(C(=O)c2ccc(OC(F)F)cc2)C1 (stereo not drawn),nt,nt,nt,2.9%,nt,nt
CCOc1cc(-c2nc(-c3ccc(-c4ccc(OC)cc4)nc3OC)no2)cc(OCC)c1OCC,nt,nt,nt,-6.7%,nt,nt
Cc1ccc(S(=O)(=O)NCc2ccccc2)cc1C(=O)N1CCCC(C(F)(F)F)C1 (stereo not drawn),nt,0.4%,nt,1.6%,nt,nt
CCOC(=O)C1=C([Si](C)(C)C)c2ccccc2N(S(=O)(=O)C(F)(F)F)C1C(=O)OCC (stereo not drawn),3.3,nt,nt,nt,56.1,nt
